Data reported in PubChem BioAssay (EPA / NIEHS).
Inconclusive results are not listed. The source made the active and inactive calls. How the source made its calls, unless noted: active means hit-call score of the fitted dose curve at least 0.9, where 1 is the maximum; inconclusive means response in the unintended direction; inactive means score below 0.9.

Key:
[1] = target: rat Opioid Receptor, Non-selective Binding, Oprm1 (gene 25601) (UniProt P33535); experiment: NVS_GPCR_rOpiate_NonSelective: NovaScreen (NVS) G Protein-Coupled Receptor Assay for rat Opioid Receptor, Non-selective Binding (AID 2283318)
Procedure, shortened: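 Rat forebrain membranes, cell-free radioligand binding with filter-based scintillation counting, read 1.5 h after dosing. Primary screen in duplicate at 25 uM; actives retested in concentration series. Loss of signal versus DMSO baseline scored.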

NCBI gene 24521 = experiment: NVS_IC_rKATPCh: NovaScreen (NVS) Ion Channel Assay for rat Potassium Channel, ATP-Sensitive (KATPCh) (AID 2283319)
Procedure, shortened: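 Rat cortical membranes; radioligand binding at ATP-sensitive K channel site, filter-based scintillation counting 2 h after dosing. Single-point duplicate screen at 25 uM, hits rerun in concentration-response up to 50 uM; loss of signal versus DMSO.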

[2] = NVS_IC_rCaDHPRCh_L: NovaScreen (NVS) Ion Channel Assay for rat Calcium Channel, Type L, Dihydropyridine Site (CaDHPRCh_L) (AID 2283320)
Procedure, shortened: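 Radioligand binding to dihydropyridine site on rat cortical membranes, filter-based scintillation counting, 1 h after dosing. Screened in duplicate at 25 uM; actives rerun in concentration-response up to 50 uM. Loss of signal versus DMSO baseline.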

[3] = target: human Peripheral-type Benzodiazepine Receptor (PBR), TSPO (gene 706) (UniProt P30536); experiment: NVS_MP_hPBR: NovaScreen (NVS) Membrane Protein Assay for human Peripheral-type Benzodiazepine Receptor (PBR) (AID 2283331);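 further: hits reduce radioligand binding relative to DMSO baseline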
Procedure, shortened: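 Scintillation counts of filter-bound radioligand served as read-out after 1 h chemical dosing of human colonic membrane preparations. Activity was scored as signal loss against DMSO; initial duplicates at 25 uM, confirmatory concentration series afterward.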

[4] = target: human Androgen Receptor (AR), AR (gene 367) (UniProt P10275); experiment: NVS_NR_hAR: NovaScreen (NVS) Nuclear Receptor Binding Assay for human Androgen Receptor (AR) (AID 2283332)
Procedure, shortened: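 Radioligand competitive binding, scintillation read-out, in cell-free extract from LnCAP, measured 20 h after dosing. Screened first in duplicate at 25 uM, then concentration series for actives; activity fitted against DMSO.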

[5] = target: rat Peripheral-type Benzodiazepine Receptor (PBR), Tspo (gene 24230) (UniProt P16257); experiment: NVS_MP_rPBR: NovaScreen (NVS) Membrane Protein Assay for rat Peripheral-type Benzodiazepine Receptor (PBR) (AID 2283335)
Procedure, shortened: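 Radioligand displacement, rat kidney membrane prep, 1 h exposure, filter-based scintillation read; DMSO baseline, loss-of-signal scored. Primary screen at 25 uM in duplicate, actives followed up in concentration series.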

[6] = NVS_IC_rCaBTZCHL: NovaScreen (NVS) Ion Channel Assay for Calcium Channel, Type L, Benzothiazepine Site (CaBTZCHL) (AID 2283337)
Procedure, shortened: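 Radioligand binding to the benzothiazepine site of L-type Ca channels in rat cortical membranes (cell-free), 1.5 h after dosing; filter-based scintillation counting. Loss of signal relative to DMSO baseline; primary single-concentration screen at 25 uM, actives then run in concentration series.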

[7] = target: Sodium channel protein type 1 subunit alpha (Rattus norvegicus) (UniProt P04774); experiment: NVS_IC_rNaCh_site2: NovaScreen (NVS) Ion Channel Assay for rat Sodium Channel, Site 2 (NaCh) (AID 2283322);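 further: hit means loss of radioligand binding signal relative to DMSO so AC50 marks displacement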
Procedure, shortened: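 Membranes: rat forebrain. Format: competitive radioligand displacement, filter separation, scintillation readout, 1 h exposure. Primary screen in duplicate at 25 uM; actives retested in concentration series.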

[8] = target: rat Thyrotropin Releasing Hormone Receptor (TRH), Trhr (gene 25570) (UniProt Q01717); experiment: NVS_GPCR_rTRH: NovaScreen (NVS) G Protein-Coupled Receptor Assay for rat Thyrotropin Releasing Hormone Receptor (TRH) (AID 2283329);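 further: hit means lower bound tracer signal versus DMSO baseline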
Procedure, shortened: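 Competitive radioligand binding on rat forebrain membrane preparations, with filtration and scintillation readout after 4 h. Primary testing in duplicate at 25 uM; actives confirmed in concentration-response. DMSO defined baseline.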

[9] = target: Voltage-dependent N-type calcium channel subunit alpha-1B (Rattus norvegicus) (UniProt Q02294); experiment: NVS_IC_rCaChN: NovaScreen (NVS) Ion Channel Assay for rat Calcium Channel, Type N (CaChN) (AID 2283317)
[10] = target: Voltage-gated inwardly rectifying potassium channel KCNH2 (Homo sapiens) (UniProt Q12809); experiment: NVS_IC_hKhERGCh: NovaScreen (NVS) Ion Channel Assay for human Potassium Channel ERG (KhERGCh) (AID 2283333)
Procedure, shortened: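 Cell-free radioligand competition binding on hERG protein extracted from CHO cells, read by filter-based scintillation counting 0.75 h after dosing. Primary screen at 25 uM in duplicate, actives followed in concentration series. Signal loss fitted versus DMSO.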

[11] = target: bovine Gamma-Aminobutyric Acid Type A Receptor BDZ, alpha 5 site (GABARa5), GABRA5 (gene 523515) (UniProt Q08E50); experiment: NVS_LGIC_bGABARa5: NovaScreen (NVS) Ligand-Gated Ion Channel Assay for bovine Gamma-Aminobutyric Acid Type A Receptor BDZ, alpha 5 site (GABARa5) (AID 2283323)
Procedure, shortened: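 Radioligand competitive displacement binding on bovine hippocampal membranes, read 1 hr after dosing by filter-based scintillation counting. Primary screen at 25 uM in duplicate; actives (e.g. ≥30% inhibition) then run in concentration-response up to 50 uM.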

[12] = target: rat Glutamate, NMDA Agonist Site (GluNMDA), Grin1 (gene 24408) (UniProt P35439); experiment: NVS_LGIC_rGluNMDA_Agonist: NovaScreen (NVS) Ligand-Gated Ion Channel Assay for rat Glutamate, NMDA Agonist Site (GluNMDA) (AID 2283327)
Procedure, shortened: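 Rat forebrain membranes, radioligand binding in the agonist-site protocol; 1 h after dosing; filter-based scintillation counting. Single-concentration duplicate screen at 25 uM, then concentration-response up to 50 uM for actives; gain-of-signal vs DMSO.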

[13] = target: rat Glutamate, AMPA Site (AMPA), Gria1 (gene 50592) (UniProt P19490); experiment: NVS_LGIC_rAMPA: NovaScreen (NVS) Ligand-Gated Ion Channel Assay for rat Glutamate, AMPA Site (AMPA) (AID 2283324)
Procedure, shortened: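 Rat forebrain membranes; radioligand binding read 1 h after dosing by filtration and scintillation counting. Duplicate single-point screen at 25 uM, then concentration-response to 50 uM for threshold hits (e.g. 30% inhibition); loss of signal vs DMSO.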

[14] = target: human Serotonin, 5-Hydroxytryptamine Receptor 3 (5HT3), HTR3A (gene 3359) (UniProt P46098); experiment: NVS_LGIC_h5HT3: NovaScreen (NVS) Ligand-Gated Ion Channel Assay for human Serotonin, 5-Hydroxytryptamine Receptor 3 (5HT3) (AID 2283325)
Procedure, shortened: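 Radioligand displacement binding to human 5-HT3 from HEK293 membranes, read by filter-based scintillation counting after 1 h. Screen at 25 uM in duplicate; chemicals passing threshold were retested in concentration-response up to 50 uM.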

[15] = target: rat Oxytocin Receptor (OXT), Oxtr (gene 25342) (UniProt P70536); experiment: NVS_GPCR_rOXT: NovaScreen (NVS) G Protein-Coupled Receptor Assay for rat Oxytocin Receptor (OXT) (AID 2283330)
Procedure, shortened: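 Radioligand displacement on rat uterine membranes, 1 h incubation, filter-based scintillation counting. Chemicals were screened in duplicate at 25 uM, and those passing threshold were retested in concentration-response up to 50 uM. Loss of binding was fitted versus DMSO.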

[16] = target: rat Gamma-Aminobutyric Acid Type A Receptor BDZ, alpha 6 site (GABARa6), Gabra6 (gene 29708) (UniProt P30191); experiment: NVS_LGIC_rGABARa6: NovaScreen (NVS) Ligand-Gated Ion Channel Assay for rat Gamma-Aminobutyric Acid Type A Receptor BDZ, alpha 6 site (GABARa6) (AID 2283339)
Procedure, shortened: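 Rat cerebellar membranes; radioligand binding, filtration and scintillation counting, read 1 h after dosing. Single-concentration duplicate screen at 25 uM, then concentration-response up to 50 uM for actives; loss of signal fitted versus DMSO baseline.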

[17] = target: Glutamate receptor ionotropic, kainate 1 (Rattus norvegicus) (UniProt P22756); experiment: NVS_IC_rKAR: NovaScreen (NVS) Ion Channel Assay for rat Kainic Acid Receptors (KAR) (AID 2283334; active means hit-call score of the fitted dose curve at least 0.9, where 1 is the maximum; inactive means score below 0.9)
Procedure, shortened: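 Radioligand displacement binding using rat forebrain membranes, 1 h incubation, filter-based scintillation counting. Screened in duplicate at 25 uM, with actives retested in concentration-response up to 50 uM; fitted against DMSO.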

rat Peripheral-type Benzodiazepine Receptor (PBR), Tspo (gene 24230), sequence (P16257 whole entry, looked up): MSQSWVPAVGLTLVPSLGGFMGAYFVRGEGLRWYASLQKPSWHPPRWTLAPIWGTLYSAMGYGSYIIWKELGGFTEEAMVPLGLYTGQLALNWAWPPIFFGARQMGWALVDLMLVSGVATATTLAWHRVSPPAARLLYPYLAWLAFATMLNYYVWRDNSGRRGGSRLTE
rat Opioid Receptor, Non-selective Binding, Oprm1 (gene 25601), sequence (P33535 whole entry, looked up): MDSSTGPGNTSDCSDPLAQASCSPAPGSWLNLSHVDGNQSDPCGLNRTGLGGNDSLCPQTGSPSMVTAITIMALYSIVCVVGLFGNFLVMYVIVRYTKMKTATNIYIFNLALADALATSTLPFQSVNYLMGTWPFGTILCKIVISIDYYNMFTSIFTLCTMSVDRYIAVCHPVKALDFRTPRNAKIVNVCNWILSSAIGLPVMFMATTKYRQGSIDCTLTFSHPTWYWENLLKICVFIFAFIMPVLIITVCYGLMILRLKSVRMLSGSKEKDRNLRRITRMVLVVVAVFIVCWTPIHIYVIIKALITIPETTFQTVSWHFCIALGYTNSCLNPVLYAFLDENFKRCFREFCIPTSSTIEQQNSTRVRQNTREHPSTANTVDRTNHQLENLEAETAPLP
human Peripheral-type Benzodiazepine Receptor (PBR), TSPO (gene 706), sequence (P30536 whole entry, looked up): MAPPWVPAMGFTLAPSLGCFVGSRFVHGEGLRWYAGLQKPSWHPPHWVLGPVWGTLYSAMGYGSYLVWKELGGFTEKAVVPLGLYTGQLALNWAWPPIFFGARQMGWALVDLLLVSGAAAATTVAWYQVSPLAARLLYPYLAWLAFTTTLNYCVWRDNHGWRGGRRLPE
Voltage-gated inwardly rectifying potassium channel KCNH2 (Homo sapiens), sequence (Q12809 whole entry, looked up): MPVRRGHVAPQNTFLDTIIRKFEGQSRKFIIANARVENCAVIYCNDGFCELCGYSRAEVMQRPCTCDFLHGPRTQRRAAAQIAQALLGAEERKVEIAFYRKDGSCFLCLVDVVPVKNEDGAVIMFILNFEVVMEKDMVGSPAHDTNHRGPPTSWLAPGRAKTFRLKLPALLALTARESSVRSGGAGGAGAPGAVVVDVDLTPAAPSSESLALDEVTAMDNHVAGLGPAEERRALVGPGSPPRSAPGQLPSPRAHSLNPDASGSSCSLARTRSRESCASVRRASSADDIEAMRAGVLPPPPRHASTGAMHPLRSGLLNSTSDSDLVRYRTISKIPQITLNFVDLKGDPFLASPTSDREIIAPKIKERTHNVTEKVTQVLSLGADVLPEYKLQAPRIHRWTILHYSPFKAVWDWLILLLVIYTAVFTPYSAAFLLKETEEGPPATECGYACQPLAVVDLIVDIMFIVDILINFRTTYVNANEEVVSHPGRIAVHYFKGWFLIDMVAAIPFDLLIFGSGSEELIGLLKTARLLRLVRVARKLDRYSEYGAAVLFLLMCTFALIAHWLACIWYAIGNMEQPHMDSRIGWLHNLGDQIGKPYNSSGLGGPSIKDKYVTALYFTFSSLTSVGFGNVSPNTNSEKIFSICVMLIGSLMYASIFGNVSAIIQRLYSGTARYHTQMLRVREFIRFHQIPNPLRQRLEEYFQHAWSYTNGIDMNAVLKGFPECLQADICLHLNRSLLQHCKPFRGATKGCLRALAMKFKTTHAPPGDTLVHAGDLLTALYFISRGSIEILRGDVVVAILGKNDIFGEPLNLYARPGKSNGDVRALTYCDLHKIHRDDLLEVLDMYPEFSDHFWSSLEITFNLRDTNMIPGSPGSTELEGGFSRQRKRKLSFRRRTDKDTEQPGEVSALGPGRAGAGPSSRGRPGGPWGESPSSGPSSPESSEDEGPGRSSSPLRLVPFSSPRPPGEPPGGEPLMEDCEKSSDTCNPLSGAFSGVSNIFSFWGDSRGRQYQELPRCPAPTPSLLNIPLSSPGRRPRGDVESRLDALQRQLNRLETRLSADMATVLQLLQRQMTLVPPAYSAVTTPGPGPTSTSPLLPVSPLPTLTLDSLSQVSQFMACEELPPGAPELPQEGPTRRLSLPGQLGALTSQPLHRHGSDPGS
rat Thyrotropin Releasing Hormone Receptor (TRH), Trhr (gene 25570), sequence (Q01717 whole entry, looked up): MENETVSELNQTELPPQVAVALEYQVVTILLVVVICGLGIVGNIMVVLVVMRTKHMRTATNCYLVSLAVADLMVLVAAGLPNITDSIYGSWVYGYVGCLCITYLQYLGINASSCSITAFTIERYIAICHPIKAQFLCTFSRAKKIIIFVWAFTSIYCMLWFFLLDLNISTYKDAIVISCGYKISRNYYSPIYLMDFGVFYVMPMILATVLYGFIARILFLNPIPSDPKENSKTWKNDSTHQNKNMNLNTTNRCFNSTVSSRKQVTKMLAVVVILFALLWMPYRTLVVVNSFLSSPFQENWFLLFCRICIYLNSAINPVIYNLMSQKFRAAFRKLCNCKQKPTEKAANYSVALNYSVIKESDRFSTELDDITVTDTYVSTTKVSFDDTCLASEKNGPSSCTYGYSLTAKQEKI
human Androgen Receptor (AR), AR (gene 367), sequence (P10275 whole entry, looked up): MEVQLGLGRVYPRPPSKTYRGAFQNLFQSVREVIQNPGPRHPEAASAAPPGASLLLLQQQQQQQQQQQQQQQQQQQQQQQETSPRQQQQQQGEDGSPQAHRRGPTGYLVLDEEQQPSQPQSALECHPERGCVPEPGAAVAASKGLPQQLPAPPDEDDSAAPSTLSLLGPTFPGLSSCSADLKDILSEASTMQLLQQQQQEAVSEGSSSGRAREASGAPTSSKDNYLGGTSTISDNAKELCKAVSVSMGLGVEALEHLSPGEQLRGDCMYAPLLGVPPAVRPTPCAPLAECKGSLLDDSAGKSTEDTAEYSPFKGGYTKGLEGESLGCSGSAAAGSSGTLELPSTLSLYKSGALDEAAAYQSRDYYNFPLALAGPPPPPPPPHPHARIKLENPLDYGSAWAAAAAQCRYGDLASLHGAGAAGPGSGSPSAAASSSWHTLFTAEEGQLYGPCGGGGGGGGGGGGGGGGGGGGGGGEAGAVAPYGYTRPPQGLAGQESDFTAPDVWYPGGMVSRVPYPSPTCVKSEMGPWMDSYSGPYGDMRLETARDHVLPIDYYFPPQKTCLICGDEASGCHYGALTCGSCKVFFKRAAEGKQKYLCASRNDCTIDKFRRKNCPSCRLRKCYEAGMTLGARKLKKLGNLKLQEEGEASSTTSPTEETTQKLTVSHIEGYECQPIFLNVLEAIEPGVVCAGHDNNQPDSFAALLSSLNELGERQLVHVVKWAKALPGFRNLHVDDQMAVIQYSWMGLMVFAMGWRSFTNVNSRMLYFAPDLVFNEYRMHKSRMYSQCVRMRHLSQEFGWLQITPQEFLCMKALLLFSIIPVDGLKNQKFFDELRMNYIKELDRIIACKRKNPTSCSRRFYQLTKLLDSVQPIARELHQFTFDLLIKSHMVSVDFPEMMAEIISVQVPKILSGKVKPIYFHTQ
bovine Gamma-Aminobutyric Acid Type A Receptor BDZ, alpha 5 site (GABARa5), GABRA5 (gene 523515), sequence (Q08E50 whole entry, looked up): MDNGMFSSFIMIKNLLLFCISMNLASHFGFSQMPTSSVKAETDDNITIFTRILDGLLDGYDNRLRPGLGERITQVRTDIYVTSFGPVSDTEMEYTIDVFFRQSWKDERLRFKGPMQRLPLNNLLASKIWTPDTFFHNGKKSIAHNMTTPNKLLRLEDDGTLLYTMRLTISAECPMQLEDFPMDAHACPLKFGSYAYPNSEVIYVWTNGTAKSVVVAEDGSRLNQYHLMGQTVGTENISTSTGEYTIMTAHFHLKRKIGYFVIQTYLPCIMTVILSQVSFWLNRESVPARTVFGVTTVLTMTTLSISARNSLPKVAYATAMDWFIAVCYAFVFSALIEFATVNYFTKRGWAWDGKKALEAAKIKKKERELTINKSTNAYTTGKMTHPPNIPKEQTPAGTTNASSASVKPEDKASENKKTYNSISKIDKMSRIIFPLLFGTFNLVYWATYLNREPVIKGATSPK
human Serotonin, 5-Hydroxytryptamine Receptor 3 (5HT3), HTR3A (gene 3359), sequence (P46098 whole entry, looked up): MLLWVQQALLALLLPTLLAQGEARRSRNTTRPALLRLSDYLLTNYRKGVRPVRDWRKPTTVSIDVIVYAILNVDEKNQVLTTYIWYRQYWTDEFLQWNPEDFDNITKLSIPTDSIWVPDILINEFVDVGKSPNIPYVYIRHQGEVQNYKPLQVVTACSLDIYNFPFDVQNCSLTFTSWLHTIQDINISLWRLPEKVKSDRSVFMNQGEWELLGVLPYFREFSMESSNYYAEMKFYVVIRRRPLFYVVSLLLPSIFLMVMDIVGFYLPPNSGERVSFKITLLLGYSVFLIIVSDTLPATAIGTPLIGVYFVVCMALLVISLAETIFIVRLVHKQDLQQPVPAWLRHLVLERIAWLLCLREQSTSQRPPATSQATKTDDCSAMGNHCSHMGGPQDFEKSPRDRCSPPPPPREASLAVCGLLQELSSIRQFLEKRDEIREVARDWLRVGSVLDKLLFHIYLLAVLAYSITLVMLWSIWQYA
rat Oxytocin Receptor (OXT), Oxtr (gene 25342), sequence (P70536 whole entry, looked up): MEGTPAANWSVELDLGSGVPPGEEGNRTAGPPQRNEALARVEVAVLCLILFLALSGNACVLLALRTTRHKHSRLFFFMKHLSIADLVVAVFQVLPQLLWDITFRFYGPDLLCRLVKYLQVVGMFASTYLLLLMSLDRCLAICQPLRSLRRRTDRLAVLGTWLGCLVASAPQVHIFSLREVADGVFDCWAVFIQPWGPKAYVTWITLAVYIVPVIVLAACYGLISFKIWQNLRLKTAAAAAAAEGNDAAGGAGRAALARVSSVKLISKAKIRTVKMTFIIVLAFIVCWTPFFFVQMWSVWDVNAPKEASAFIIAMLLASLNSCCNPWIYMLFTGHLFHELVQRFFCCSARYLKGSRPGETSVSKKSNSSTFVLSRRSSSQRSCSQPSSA

COc1ccc(C(=CC(=O)N2CCOCC2)c2ccc(Cl)cc2)cc1OC
outcome [1]: inactive | outcome (NCBI gene 24521): inactive | outcome [2]: inactive | outcome [3]: inactive | AC50 [4]: 1.79 µM (active) | outcome [5]: inactive | outcome [6]: inactive

CC(C1CC1)C(O)(Cn1cncn1)c1ccc(Cl)cc1 (stereo unspecified)
outcome [7]: inactive | outcome [8]: inactive | outcome [3]: inactive

Nc1nc(N)nc(NC2CC2)n1
outcome (NCBI gene 24521): inactive

CCCCSP(=O)(SCCCC)SCCCC
outcome [9]: inactive | AC50 [3]: 17.9 µM (active) | outcome [10]: inactive | AC50 [5]: 3.75 µM (active)

CC[C@H](C)[C@H]1O[C@]2(C=C[C@@H]1C)C[C@@H]1C[C@@H](C/C=C(\C)[C@@H](O[C@H]3C[C@H](OC)[C@@H](O[C@H]4C[C@H](OC)[C@@H](NC)[C@H](C)O4)[C@H](C)O3)[C@@H](C)/C=C/C=C3\CO[C@@H]4[C@H](O)C(C)=C[C@@H](C(=O)O1)[C@]34O)O2
outcome [9]: inactive | outcome [1]: inactive | AC50 [2]: 4.83 µM (active) | AC50 [7]: 16.6 µM (active) | AC50 [11]: 1.56 µM (active) | AC50 [12]: 16.4 µM (active) | AC50 [10]: 0.00229 µM (active) | AC50 [6]: 10 µM (active)

Nc1c(Cl)cc([N+](=O)[O-])cc1Cl
outcome [7]: inactive | outcome [8]: inactive | outcome [3]: inactive

CC(C)=CC1C(C(=O)OCN2C(=O)C3=C(CCCC3)C2=O)C1(C)C (stereo unspecified)
outcome [1]: inactive | AC50 [2]: 38.2 µM (active) | outcome [13]: inactive | AC50 [3]: 13.5 µM (active) | outcome [5]: inactive

CCOP(=S)(OCC)Oc1ccc2c(C)c(Cl)c(=O)oc2c1
outcome [1]: inactive | AC50 [3]: 3.86 µM (active) | AC50 [5]: 0.541 µM (active)

CSc1nnc(C(C)(C)C)c(=O)n1N
outcome (NCBI gene 24521): inactive | outcome [14]: inactive | outcome [15]: inactive | outcome [6]: inactive

CNC(=O)ON=C(SC)C(=O)N(C)C
outcome (NCBI gene 24521): inactive | outcome [3]: inactive | outcome [5]: inactive

FC(F)C(F)(F)OCC(Cn1cncn1)c1ccc(Cl)cc1Cl (stereo unspecified)
AC50 [2]: 12.6 µM (active) | AC50 [7]: 25 µM (active) | outcome [8]: inactive | AC50 [3]: 19.4 µM (active) | AC50 [10]: 19.9 µM (active) | AC50 [5]: 5.37 µM (active) | AC50 [6]: 7.26 µM (active) | outcome [16]: inactive

CCC(=O)Nc1ccc(Cl)c(Cl)c1
outcome [7]: inactive | outcome [8]: inactive | AC50 [3]: 15.6 µM (active) | AC50 [4]: 8.41 µM (active) | AC50 [5]: 9.5 µM (active)

O=[N+]([O-])c1cc(C(F)(F)F)c(Cl)c([N+](=O)[O-])c1Nc1ncc(C(F)(F)F)cc1Cl
outcome [11]: inactive | outcome [10]: inactive

C#CCC1=C(C)C(OC(=O)C2C(C=C(C)C)C2(C)C)CC1=O (stereo unspecified)
outcome [14]: inactive

CNc1cnn(-c2cccc(C(F)(F)F)c2)c(=O)c1Cl
outcome [15]: inactive

C=C(C)[C@H]1Cc2c(ccc3c2O[C@@H]2COc4cc(OC)c(OC)cc4[C@@H]2C3=O)O1
outcome [4]: inactive

CCCSP(=O)(OCC)SCCC
outcome [4]: inactive

COP(=O)(NC(C)=O)SC (stereo unspecified)
outcome [17]: inactive
